Only some compounds are listed: those with a hit (about 12% of all), similar ones and a draw of the others.
Sfp inh = inhibitors of Bacillus subtilis Sfp phosphopantetheinyl transferase. Q9F4F7. Biochemical Sfp PPTase activity, qHTS. Potency, µM, inactives show largest response in the series, negative = inhibition, actives largely listed as inhibitors. hit rate 3.5% among 310,000. AID 1490;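 also: the enzyme is Sfp with the accession as filed and its product quenches rhodamine fluorescence; 0% = enzyme reaction without inhibitor and -100% = no enzyme wells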
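Buffer: 50 mM Hepes-Na pH 7.6, 10 mM MgCl2, 0.01% Nonidet P-40, 0.01% BSA. Enzyme 15 nM, pre-exposed to compound 15 min; substrates then added and fluorescence change tracked over 30 min.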
G9a inh = blocks human histone lysine methyltransferase G9a | hit rate 8.8% among 350,000 | Q96KQ7 | Potency, µM (series often up to 102 µM), for the others: top-dose activity, negative = inhibition, usual class: inhibitors | G9a H3K9 monomethylation, AlphaScreen, 2 h; also: % is scaled to controls: 0 for no effect and ±100 for the full control effect; nearly all actives have a fitted effect of over 75% in size
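Quantitative HTS format: methyltransferase activity on a biotin-tagged H3K9 peptide is measured by AlphaScreen, using a rabbit anti-monomethyl-H3K9 antibody with streptavidin donor and anti-IgG acceptor beads. Final levels are 20 nM enzyme, 500 nM peptide, 20 uM SAM; 2 h RT.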
HP1b binding inh = blocks HP1-beta chromodomain binding to methylated histone tails. P83916. AlphaScreen HP1-beta / biotin-H3K9me3 peptide binding. Potency, µM (highest dose often 114 µM), for inactives: at the highest dose activity change, negative = inhibition, hits mostly inhibitors. hit rate 0.56% among 390,000. AID 540317; also: nearly all actives have a fitted effect of over 70% in size
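HP1-beta protein (50 nM final) preincubated 30 min at room temperature with biotinylated H3(1-18)K9me3 peptide (50 nM) in PBS pH 7.4, 0.01% Tween-20, then compound added for 30 min. AlphaScreen streptavidin donor/nickel chelate acceptor beads (10 ug/mL final), 30 min dark, luminescence read.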
BAZ2B inh = inhibitors of human BAZ2B bromodomain; AlphaScreen BAZ2B-H3K14Ac peptide displacement; AID 504333; Potency, µM (doses to about 114 µM), for inactives: at the highest dose activity change, negative = inhibition, most hits filed as inhibitors; hit rate 4.4% among 360,000; also: % is scaled to controls: 0 for no effect and ±100 for the full control effect; nearly all actives have a fitted effect of over 60% in size
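Multi-concentration screen (max 110 uM) measuring displacement of acetylated histone H3 peptide from BAZ2B by AlphaScreen, using 50 nM protein, 50 nM peptide and 10 ug/mL streptavidin donor plus Ni-chelate acceptor beads.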
JMJD2A Tudor = JMJD2A Tudor domain (human) inhibition. AlphaScreen JMJD2A-Tudor / H3K4me3 peptide binding. Potency, µM (titrated, usually from 114 µM), inactives show top-dose activity change, negative = inhibition, most hits filed as inhibitors. hit rate 4.4% among 390,000. O75164; also: % is scaled to controls: 0 for no effect and ±100 for the full control effect; nearly all actives have a fitted effect of over 50% in size
* marks the source's active call; other numbers are inactive results; u = inconclusive; x = no result shown; [ ] = remark or other dose. Calls follow the shape of the dose curve; as a rule, active = well fitted curve in the direction sought with a large enough effect; inconclusive = small, poorly fitted or top-dose-only effect, or another doubt; inactive = no such curve, though single readings can be large; an effect the other way counts as inactive or inconclusive. Potency is read from the fitted curve at half-maximal effect.

SMILES	Sfp inh	G9a inh	HP1b binding inh	BAZ2B inh	JMJD2A Tudor
Cc1cc(C)c(S(=O)(=O)Nc2ccc3oc(C)c(C(=O)OC(C)C)c3c2)cc1C	x	-6%[59 µM]	22%	-15%	-22%
CC(C)C(=O)NC(=S)Nc1ccc(S(=O)(=O)NC2CCCCC2)cc1	-3%	x	31%	-14%	-8%
CCN(Cc1ccccc1)S(=O)(=O)c1ccc(C(=O)N(CCCN(C)C)c2nc3cc(C)cc(C)c3s2)cc1	x	25µM*	u	u	u
Cc1cc(N2CCOCC2)nc2ccc(NC(=O)C3CCCCC3)cc12	x	x	56%	x	-11%
C(=N\Nc1nc2ccccc2[nH]1)/c1ccc2c(c1)OCCO2	25µM*	u	-21%	u	u
O=C(Nc1nnc(-c2cccs2)o1)c1cccc(C(F)(F)F)c1	14%	19%	4%	1%	u
ClCc1csc(-c2ccc(Cl)cc2)n1	9%	8%	140%	8%	52%
Cc1ccc(-n2c(-c3cccc(C)c3)n[nH]c2=S)cc1	-8%	-127%	-8%	-28%	20µM*
Cn1cccc1C(=O)N1CCC2(CC1)CCN(c1cccc(-c3ccccc3)c1)CC2	1%	-19%[12.7 µM]	x	x	x
Cc1ccc(C)c(Nc2c([N+](=O)[O-])ccc3nonc23)c1	5%	u	u	3.5µM*	-31%
Cc1ccn2c(NC(=O)c3ccco3)c(-c3ccccc3)nc2c1	12%	-17%[59 µM]	13%	9%	-20%
CCCCCCCCC1=NCCc2c1[nH]c1ccccc21	56µM*	45µM*	22%	u	22µM*
CCOc1ccc(NC(=O)CC2C(=O)N(c3ccc(F)cc3)C(=O)N2Cc2ccc(OC)c(OC)c2)cc1 (centres undefined)	x	5%[59 µM]	43%	0%	-12%
COc1ccc(C(=O)NNc2ccccc2)cc1	-19%	8.9µM*	13%	u	-3%
CCOC(=O)C(NC(=O)c1ccccc1Cl)(Nc1ccc(C(F)(F)F)cc1)C(F)(F)F (centres undefined)	17%	16%[59 µM]	62%	-3%	10%
CCN(CC)c1nc(N)c2c(N)nc3c(c2c1C#N)CC(c1ccccc1)O3 (centres undefined)	-9%	37%[59 µM]	37%	16%	-15%
CCCc1cc(C(=O)Nc2sc3c(c2C#N)CCC3)no1	50µM*	40µM*	-11%	1%	-4%
COC(=O)NC(c1ccc2ccccc2c1)C(C(C)=O)C(=O)OC (centres undefined)	12%	x	x	x	x
COc1ccccc1CCC(=O)OCC(=O)c1c(N)n(CC(C)C)c(=O)n(C)c1=O	x	-40%[0.501 µM]	27%	u	-10%
O=C(c1cccc(S(=O)(=O)N2CCc3ccccc3C2)c1)N1CCN(c2ccc(O)cc2)CC1	-33%	2.5µM*	u	u	u
COCCn1c(=S)[nH]c2ncccc2c1=O	-21%	u	16%	-23%	14µM*
Cn1c(SCC(=O)O)nc2sc3c(c2c1=O)CCC3	16%	-5%[59 µM]	26%	-5%	-22%
C=CCN1C(=O)c2oc3ccccc3c(=O)c2C1c1ccc(O)c(OC)c1 (centres undefined)	-25%	-96%	29%	-18%	-29%
CCCOc1ccc(C(=O)NC(=S)Nc2nc(C)c(C(=O)N(C)C)s2)cc1	-1%	11µM*	2%	-34%	-34%
Nc1cc(C(=O)O)c(N)c2c1C(=O)c1ccccc1C2=O	u	u	14µM*	14µM*	u
SMILES	Sfp inh	G9a inh	HP1b binding inh	BAZ2B inh	JMJD2A Tudor
Nc1sc2c(c1C(=O)c1ccc(Cl)cc1)CCCC2	10%	x	x	x	x
CC1CCN(CCCCOc2ccc(C(=O)c3ccccc3)cc2)CC1	-23%	35µM*	-1%	-14%	-21%[11.4 µM]
COc1ccccc1CNCC(O)Cn1c2ccccc2c2ccccc21 (centres undefined)	-74%	-53%[59 µM]	11%	-33%	-35%
Cc1ccoc1C(=O)Nc1cccc2ccccc12	12%	-3%[59 µM]	36%	-23%	-13%
O=C1C2C3C=CC(C2C(=O)N1c1ccc(O)cc1)C1C2C(=O)N(c4ccc(O)cc4)C(=O)C2C31 (centres undefined)	13%	50µM*	27%	-24%	-15%
COc1ccc(Cl)cc1NC(=O)C(C)N1Cc2ccccc2C1=O (centres undefined)	x	-1%[59 µM]	28%	2%	2%
CO[C@@H]1/C=C\CC(=O)N2CCC[C@@H]2C(=O)OC[C@H](C)C(=O)OC[C@H]1C	15%	x	x	x	x
C=CCn1c(=N)n(CC(=O)c2ccc(Cl)cc2)c2ccccc21	-9%	-4%	44%	2%	0%
CCOC(=O)C1=C(C)NC(SC)=C(C#N)C1CC(C)C (centres undefined)	3%	-7%[12.7 µM]	47%	19%	10%
CCC(C(=O)O)C1OC(C(C)C(O)C(C)C(=O)C(CC)C2OC3(C=CC(O)C4(CCC(C)(C5CCC(O)(CC)C(C)O5)O4)O3)C(C)CC2C)C(C)CC1C (centres undefined)	15%	-6%[12.7 µM]	x	x	x
CCc1nnc(NS(=O)(=O)c2ccc(NC(=O)/C=C/c3ccc(OC)cc3OC)cc2)s1	6%	15%[59 µM]	-3%	56µM*	u
COc1ccccc1CNc1ncnc2cc(OC)c(OC)cc12	7%	32µM*	49%	-16%	-29%
CN(C)S(=O)(=O)c1ccc(S(=O)(=O)N(CC(=O)Nc2ccccc2)CC2CCCO2)cc1 (centres undefined)	-2%	32µM*	21%	-5%	-5%
Oc1sc(C=Nc2ccccc2)c2ccccc12	45µM*	-34%[59 µM]	20%	15%	7%
CC1=C(C#N)C(c2ccc3ncccc3c2)C(C#N)=C(C)N1	14%	u	43%	4%	-12%
O=c1[nH]c(/C=C\c2ccc(O)c(O)c2)nc(O)c1[N+](=O)[O-]	45µM*	40µM*	-4%	u	u
Cc1cccc(NC(=S)NCc2ccccn2)c1	-1%	71µM*	33%	-29%	u
COc1ccc2oc(=O)cc(CN3CCN(Cc4ccc(OC)c(OC)c4OC)CC3)c2c1	1%	-8%	10%	-12%	-31%
Cc1ccc(C(=O)CCS(=O)(=O)c2ccc(F)cc2)cc1	2%	32µM*	44%	-4%	-18%
CCCOc1ccc(-c2nc3ccc(Br)cc3c(=O)o2)cc1	x	20%[59 µM]	28%	4%	-11%
CCOC(=O)C1CCCN(C(=O)C(CCSC)NC(=O)COc2ccccc2)C1 (centres undefined)	x	-8%	5%	-7%	-9%
COc1ccc(OC)c(NC(=O)C(C)n2c(=O)cc(C)c3c(C)nn(-c4ccccc4)c32)c1 (centres undefined)	x	0%[59 µM]	3%	-10%	-5%
O=[N+]([O-])c1ccc(CN2CCN(c3ccc([N+](=O)[O-])cc3)CC2)cc1	-28%	13µM*	50µM*	25µM*	3.2µM*
Cc1c(C)c2cc(Cl)c(O)c(CN(C)C)c2oc1=O	7%	-2%[12.7 µM]	-1%	-1%	18µM*
CCN(CC)CCNC(=O)c1nn(-c2ccc(OC)c(Cl)c2)c(=O)c2c1c1ccccc1n2C	x	5%[59 µM]	23%	x	-12%
CCOC(=O)CSc1nnc(-c2cccs2)n1-c1ccccc1	-19%	u	56%	3%	u
O=c1cc(CSc2nnc(Nc3ccccc3F)s2)nc2sccn12	11%	u	8%	-23%	-13%
COc1cccc2sc(N)nc12	x	10%[0.501 µM]	18%	11%	-17%
CCN(CC)c1ccc(NC(=O)CN(C)Cc2cccs2)cc1	-10%	8.9µM*	45µM*	32µM*	40µM*

From PubChem
